# This excerpt belongs to a sample that is enriched for hits.
# Cycloheximide cs = counter-screen for Shiga toxin inhibitors: cycloheximide protein synthesis inhibition | cell reporter, cycloheximide protein synthesis inhibition counterscreen | max response, % | actives 12% (n = 300,000); in the data active = max response mostly above about 13%, no sharp cut-off; inactive = mostly below about 14%; also: read at 38.3 µM for the half of the compounds with a filed dose; 0% is about no effect
# Shiga inhibitor = Shiga toxin inhibition. actives 9.2% (n = 290,000). inhibition, % at 38.7 µM. Vero cells, Shiga toxin protein synthesis inhibition reporter; in the data active = inhibition mostly above about 28%, no sharp cut-off; inactive = mostly below about 43%; also: 0% is about no effect
# NS1 inh = inhibitors of influenza NS1 protein function; Potency, µM (series often up to 46.1 µM), without a hit: at the highest dose activity, positive = more growth; actives 0.4% (n = 270,000); AID 2326; calls by dose curve; also: potency is read from the fitted curve at half-maximal effect; actives are rising curves; nearly all actives have a fitted effect of over 50% in size
#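 Compounds were scored for reversing the slow growth caused by influenza A NS1 in S. cerevisiae, measured by optical density at 600 nm. Assay medium contained 2% galactose at pH 6.0; NS1-free yeast of the same strain were the positive control.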
# AmpC inh no detg = blocks E. coli AmpC beta-lactamase in detergent-free assay | P00811 | AmpC nitrocefin hydrolysis, absorbance 480 nm, 0.0001% Triton | Potency, µM (titrated, usually from 57.1 µM), inactives show top-dose activity change, negative = inhibition, usual class: inhibitors | actives 0.52% (n = 330,000);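 also: potency is read from the fitted curve at half-maximal effect; plate controls were no compound for no effect and no enzyme for full effect; nearly all actives have a fitted effect of over 20% in size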
# Target sequence (P00811 whole entry, looked up): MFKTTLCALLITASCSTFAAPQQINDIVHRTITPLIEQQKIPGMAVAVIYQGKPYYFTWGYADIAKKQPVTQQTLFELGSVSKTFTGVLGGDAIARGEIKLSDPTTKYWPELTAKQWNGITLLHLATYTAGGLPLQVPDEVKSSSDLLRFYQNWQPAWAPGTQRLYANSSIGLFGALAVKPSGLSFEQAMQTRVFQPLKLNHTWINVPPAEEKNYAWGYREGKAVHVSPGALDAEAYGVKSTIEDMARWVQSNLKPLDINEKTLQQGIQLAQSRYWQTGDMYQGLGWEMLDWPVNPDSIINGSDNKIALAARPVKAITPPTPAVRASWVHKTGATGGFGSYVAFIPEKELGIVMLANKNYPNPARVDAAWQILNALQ
#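 AmpC (5.3 nM in the dispensed reagent) in 20 mM phosphate pH 7.0 with 0.01% (detergent screen) or 0.0001% Triton X-100 was preincubated with compounds for 15 min at room temperature. Nitrocefin was then added from an 800 uM solution, and hydrolysis was followed at 480 nm.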
# AmpC detergent = blocks E. coli AmpC beta-lactamase in detergent assay. actives 0.041% (n = 370,000). P00811. Potency, µM (highest dose often 114 µM), inactives show at the highest dose activity change, negative = inhibition, actives largely listed as inhibitors. AmpC hydrolysis of nitrocefin, absorbance 480 nm, 0.01% Triton. AID 485294;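 also: potency is read from the fitted curve at half-maximal effect; 0% = no-compound wells and -100% = no-enzyme wells; nearly all actives have a fitted effect of over 25% in size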
#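 AmpC (5.3 nM in the dispensed reagent) in 20 mM phosphate pH 7.0 with 0.01% (detergent screen) or 0.0001% Triton X-100 was preincubated with compounds for 15 min at room temperature. Nitrocefin was then added from an 800 uM solution, and hydrolysis was followed at 480 nm.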
# * marks the source's active call; other numbers are inactive results; ? = inconclusive; . = no result shown; + = active, no number; [ ] = remark or other dose. Unless noted, calls follow the shape of the dose curve; as a rule, active = well fitted curve in the direction sought with a large enough effect; inconclusive = small, poorly fitted or top-dose-only effect, or another doubt; inactive = no such curve, though single readings can be large; an effect the other way counts as inactive or inconclusive.
SMILES,Cycloheximide cs,Shiga inhibitor,NS1 inh,AmpC inh no detg,AmpC detergent
CCCCCN(C(=O)NC(=O)Nc1nncs1)S(C)(=O)=O,-2,-7,-10%,-9%,-12%
CC(C)/C=C1\CCc2c([nH]c3ccccc23)C1=O,32*,45*,-8%,-41%,8%
CC(=O)N1c2ccc(S(=O)(=O)NCCC(=O)Nc3ccc(Br)c(C)c3)cc2CC1C (stereo unspecified),.,.,.,.,3%
O=C(NC(=S)Nc1cc([N+](=O)[O-])ccc1Cl)c1ccccc1,41*,62*,-7%,-30%,-4%
O=C(Nc1ccc(-c2nc3ccccc3s2)c(O)c1)C1=COCCO1,131*,73*,9%,-25%,0%
Cc1nc2ccccc2c(=O)n1-c1ccc(NC(=O)C(F)(F)F)cc1,.,.,.,.,3%
Cc1ccc(-c2nnc(NC(=O)c3c(F)cccc3Cl)s2)cc1,-3,10,8%,-19%,-6%
O=C(CSc1nnc(-c2ccc3c(c2)OCO3)o1)Nc1ncc(Cl)cc1Cl,19*,31*,20%,-10%,-15%
COc1ccc(OC)c(S(=O)(=O)N2CCCC(N3CCN(c4ccccc4)CC3)C2)c1 (stereo unspecified),-7,-5,?,78%,-5%
O=C(Nc1ccc(Cc2ccncc2)cc1)c1ccc(Cl)c([N+](=O)[O-])c1,8.6*,-2,5%,-37%,3%
Cc1ccc(SC2=C(Sc3ccc(C)cc3)C(=O)c3ccccc3C2=O)cc1,28*,37*,5%,-49%,-5%
CCSc1ncc(Cl)c(C(=O)Nc2nc3ccc(OC)cc3s2)n1,19,-11,.,.,-14%
O=C(Nc1ccc(Cl)cc1-c1nc2ccccc2s1)c1ccco1,13,79*,-6%,-26%,0%
CC(=O)c1ccc(NC(=S)N2CC(C)CC(C)C2)cc1 (stereo unspecified),-1,-10,13%,-17%,-12%
O=C(C1CCN(S(=O)(=O)c2cccc3nonc23)CC1)N1CCN(c2ccc(F)cc2)CC1,.,.,.,.,4%
Cc1nn(CCC(=O)NCc2ccc(Cl)cc2)c(=O)c2nn(-c3ccccc3)c(C)c12,.,.,.,.,-1%
COC(=O)CC(=O)CSc1nc2cc(C(=O)NCC(C)C)ccc2c(=O)n1CCc1ccccc1,.,.,.,.,10%
CC(C)C(=O)Nc1nc(-c2ccccc2)ns1,48*,96*,-9%,-25%,?
COC(=O)C1=C(C)OC(N)=C(C#N)C1c1ccc(OC)c(CSc2ccccn2)c1 (stereo unspecified),-2,2,-19%,0.22µM*,1%
CCCCNC(=O)Nc1ncn[nH]1,-5,-5,-34%,-16%,?
O=C1c2ccccc2CCCC12N=NCC2c1cccc2ccccc12 (stereo unspecified),-4,7,-68%,-16%,0%
O=C(NC1CCCCCC1)c1c(O)c2ccccc2[nH]c1=O,25*,84*,-7%,-23%,-8%
COc1cccc(NC(=O)c2ccc(NS(=O)(=O)c3cccs3)cc2)c1,.,.,.,-20%,-4%
CC(=O)Oc1ccccc1C(=O)Oc1ccccc1C(=O)O,.,.,.,-19%,6%
C[N+](C)(C)C[C@H](O)CC(=O)[O-],.,.,.,5%,?
SMILES,Cycloheximide cs,Shiga inhibitor,NS1 inh,AmpC inh no detg,AmpC detergent
Cc1cccc(-c2noc(-c3ccc(NC4CCCC4)c([N+](=O)[O-])c3)n2)c1,.,.,.,.,15%
COc1cccc(NC(=O)Nc2ccc3nc(N4CCN(C)CC4)cc(C)c3c2)c1,.,.,.,.,7%
C/C(CC(=O)Nc1cccc(C(F)(F)F)c1)=N\NC(=O)C1CCCCC1,27*,55,2%,10%,1%
CCSc1nnc(NC(=O)C2Cc3ccccc3CN2S(=O)(=O)CC)s1 (stereo unspecified),30*,30,-20%,-18%,3%
O=C(COC(=O)c1ccccc1O)Nc1ccc(OC(F)F)cc1,22*,56*,-5%,-32%,0%
Cc1ccc(NC(=S)Nc2cc(-c3ccccc3)[nH]n2)cc1Cl,13*,48*,.,-32%,13%
CCn1c(=S)sc2c(=O)n(CC(=O)Nc3ccc(Cl)cc3)c(C)nc21,-7,-5,10%,7.1µM*,-3%
Cc1cc(C)c2sc(NC(=O)C3CC3)nc2c1,27*,42*,-18%,-12%,-14%
O=C(CSCc1nc2ccccc2[nH]1)Nc1ccccc1,-4,16,-5%,-4%,3%
CN(Cc1ccccc1)C(=O)Nc1ccc2c(c1)N(C)C(=O)c1ccccc1S2,.,.,.,.,27%
O=C(N/N=C\C=C\c1ccc([N+](=O)[O-])o1)c1cccs1,33*,100*,-45%,-38%,-4%
Cc1ccc(Nc2nc(N)c([N+](=O)[O-])c(NCCO)n2)cc1C,27*,62,-3%,-21%,1%
Cc1ccccc1NC(=O)CSc1nnc(COc2ccc(Cl)cc2)o1,.,.,.,.,-2%
Cc1ccc(CN2CCSCC2)c(C)c1,-5,10,11%,-13%,-11%
O=C(C1=NN(c2ccccc2)C2C(=O)N(c3ccccc3)C(=O)C12)c1ccccc1 (stereo unspecified),0,-10,?,-25%,0%
CCc1nnc(NC(=O)/C=C/c2cccs2)s1,17*,40,1%,-11%[2.29 µM],3%
O=C(CSc1nnc(C2CCCCC2)o1)N1CCCCC1,31*,81*,-1%,-7%,-8%
O=C(CCSc1ccccc1)NCCSCc1ccccc1,7,-2,-12%,-17%,-11%
COc1ccc(Nc2cc(C(=O)NCCCN3CCN(c4ccc(OC)cc4)CC3)c3ccccc3n2)cc1,.,.,.,.,5%
O=C(Nc1cccc(Cl)c1)Nc1ccon1,17,16,-36%,-34%,?
Cc1cc(C(F)(F)F)nn1-c1nc(-c2ccccc2)cc(C(F)(F)F)n1,.,.,.,.,14%
COc1cccc(-c2nnn(CC(C)=O)n2)c1,53*,+,4%,-3%,-4%
CC(=O)c1cccc(NC(=O)c2cc3nc(C)cc(C)n3n2)c1,27*,53*,-6%,-51%,-5%
O=S(=O)(c1ccc(-c2nc3ccccc3s2)cc1)N1CCCC1,24*,21,3%,-7%,-3%
CSc1ccccc1NC(=O)C1=CC(c2cccs2)=NS(=O)(=O)N1C,4,15*,-2%,-44%,-19%
COCCCNC(=O)CSc1nc2cc3c(cc2c(=O)n1CCCCCC(=O)NCCc1ccc(OC)c(OC)c1)OCO3,.,.,.,.,3%
Cc1ccc2c(c1)-c1c(c(C(=O)NCCc3ccccc3)nn1C)CS2,.,.,.,.,1%
COC(=O)c1[nH]nc(C(=O)OC(C)(C)C)c1-c1ccccc1,-1,-5,-3%,-7%,-8%
COc1cccc(Nc2ncnc3nc[nH]c23)c1,16*,50*,13%,3.2µM*,?
Cc1oc(C(C)(C)C)cc1C(=O)Nc1ccc(C(=O)O)cc1,36*,48,-112%,-19%,-11%
